Data as given in PubChem BioAssay AID1851 (National Center for Advancing Translational Sciences (NCATS), 2009).
Out of some 16,000 compounds screened, about 2,600 (16%) were called active. Inconclusive results (about 20%) are left out. These entries were drawn from the full list. Values without a mark were called inactive. Calls come from the whole dose curve; as a rule, active = well fitted curve in the direction sought with a large enough effect; inconclusive = small, poorly fitted or top-dose-only effect, or effect the other way; inactive = no such curve, though single readings can be large or run the other way.

target: Cytochrome P450 2D6 (Homo sapiens) (UniProt P10635); test: Cytochrome panel assay with activity outcomes; details: recombinant CYP, pro-luciferin dealkylation, luminescence, p450-cyp2d6; series mostly up to 57.1 µM; activity, negative = inhibition: at the top concentration
% is set by controls: 0 for no effect and ±100 for the full control effect.

Chain of Cytochrome P450 2D6 (Homo sapiens) (P10635 whole entry, looked up): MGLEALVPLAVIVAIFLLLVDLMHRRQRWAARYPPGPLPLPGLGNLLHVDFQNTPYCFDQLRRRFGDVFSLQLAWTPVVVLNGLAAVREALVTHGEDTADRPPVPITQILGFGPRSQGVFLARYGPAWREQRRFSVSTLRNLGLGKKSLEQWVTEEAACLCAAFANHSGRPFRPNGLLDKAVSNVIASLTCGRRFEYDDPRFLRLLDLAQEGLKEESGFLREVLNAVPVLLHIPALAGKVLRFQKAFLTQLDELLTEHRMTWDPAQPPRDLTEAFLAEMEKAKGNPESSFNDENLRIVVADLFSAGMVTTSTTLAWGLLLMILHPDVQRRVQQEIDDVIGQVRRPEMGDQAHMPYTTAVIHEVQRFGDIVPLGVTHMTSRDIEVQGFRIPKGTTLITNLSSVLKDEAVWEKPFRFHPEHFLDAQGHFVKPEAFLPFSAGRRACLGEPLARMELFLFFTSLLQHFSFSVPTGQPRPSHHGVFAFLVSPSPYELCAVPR

SMILES	activity, negative = inhibition	AC50
Cc1cc(Cl)ccc1OCC(=O)Nc1nc(N)nc(N)n1	14% [at 11.4 µM]	
[N-]=[N+]=NC[C@@H]1O[C@@H](n2cnc3c(N)ncnc32)[C@@H]2O[C@@H]21	3.12% [at 11.4 µM]	
CNc1nc(-c2c(C)noc2C)nc2ccccc12	-7.2%	
CC(C)=NNc1ncnc2nc[nH]c12	12.8% [at 11.4 µM]	
CCOC(=O)c1nnn(-c2nonc2N)c1-c1ccc(C)cc1	1.09%	
O=C(c1cccc(F)c1)N1CCC[C@@]2(CCN(c3ccncc3)C2)C1	-2.32%	
S=C(Nc1ccccc1)N1CCCCC1	4.42%	
COCCn1c(=O)c(-c2cccs2)nc2cnc(Oc3ccc(OC)cc3)nc21	-3.23%	
CN(C)C(=O)c1ccc(-c2cncnc2NC2CCNCC2)cc1	-15.4%	
O=S(=O)(c1ccccc1)c1cnc(-c2cccnc2)nc1-c1ccc(Cl)cc1Cl	-28%	
COc1ccc(-c2c[n+]3c4n2CCCCC4=C(c2ccccc2)C3)cc1		1.78 µM (active)
C[N@+]1(CCC(=O)c2ccccc2)CC[C@H]2CC[C@H](C2)C1	10.5% [at 11.4 µM]	
COc1ccc(CN2CN=C(Nc3nc4ccccc4s3)NC2)cc1		7.94 µM (active)
CCCSc1nc(SCC(=O)NCc2ccccc2)c2c3c(sc2n1)COC(C)(CC)C3 (stereo unspecified)	-15.9%	
Cc1cc2ccccc2c(=O)n1CC(=O)NCC(=O)N1CCCC1	4.07%	
O=c1c2c(-c3cccs3)csc2[nH]c(=S)n1-c1ccccc1	-9.42%	
C=CCNC(=O)/C(=C\c1ccc2c(c1)OCO2)NC(=O)c1ccc(Br)cc1		25.1 µM (active)
O=C(c1ccco1)N1CCC2(CC1)CN(c1ccc(-c3ccccc3)cc1)C2	-3.41%	
Cc1cccc(-n2cnc(C(=O)NC3CCCCCC3)c2)n1	2.81%	
Cc1cc2c(cc1C)NC(c1nc3ccccc3[nH]1)C1=C(CC(C)(C)CC1=O)N2 (stereo unspecified)	-11.2%	
CCOc1ccc(N2C(=O)C3C4C=CC(CC4)C3C2=O)c([N+](=O)[O-])c1 (stereo unspecified)		11.2 µM (active)
CCCC12CN3CC(CCC)(CN(C1)C3C(O)C(O)C(O)CO)C2=O (stereo unspecified)	-18.7%	
Cc1cc(=Nc2ccc3c(c2)c(N)cc(C)[n+]3C)nc(N)n1C	2.81% [at 11.4 µM]	
CC1CCC(C(=O)O)([C@H](Br)C(=O)O)CC1 (stereo partly specified)	-1.57% [at 11.4 µM]	
CCOC(=O)c1c(NC(=O)C2C3CCC(O3)C2C(=O)O)sc(C)c1-c1ccc(C)cc1 (stereo unspecified)	-1.43%	
C[C@](N)(COP(=O)(O)O)C(=O)O	2.61%	

SMILES	activity, negative = inhibition	AC50
CN(C)CCCN=c1c2ccccc2n(C)c2[nH]c(=O)n(C)c(=O)c12	13.4% [at 11.4 µM]	
Cc1cccc(C(CC(=O)N2CCCC2)c2ccccc2)c1O (stereo unspecified)	-13.7%	
CC1(C)SC(=S)N(Cc2ccc3c(c2)OCO3)C1N(O)C(=O)NC1CCCCC1 (stereo unspecified)		2.24 µM (active)
COCCn1c(=O)c(-c2cc(F)cc(F)c2)nc2cnc(N3CCNCC3)nc21	-10.5%	
CCN(CC)Cc1nc2c(c(=O)[nH]1)C1(CCCC1)Cc1ccccc1-2	-51.6%	
Cc1cc(CNC(=O)[C@@H]2C[C@H]2[C@@H](NP(=O)(c2ccccc2)c2ccccc2)c2ccccc2)nn1C	4.62%	
COCCNc1nc(SCc2ccccc2)nc2sc3c(c12)CCC3	-18.8%	
CCSc1nc2c(c(=O)[nH]1)C(c1ccccn1)C1=C(CC(C)(C)CC1=O)N2 (stereo unspecified)	17%	
Brc1ccc(-c2nnc(-c3cccc(Br)c3)o2)cc1	16.4%	
COc1cccc(-c2nc(NCc3cccs3)c3ccccc3n2)c1		12.6 µM (active)
Cc1ccc(C(=O)O/N=C/c2c(Cl)n(C)c3ccccc23)cc1	24.3%	
Cc1ccccc1NC(=O)c1ccc(N/N=C/c2ccccc2O)c([N+](=O)[O-])c1	7.35%	
COc1cc2c(c(O)c1OC)C(=O)C(OC)CCC2 (stereo unspecified)	9.33%	
CN(C)C(=O)c1ccc(-c2nc(Nc3ccccc3)c3ccccc3n2)cc1	-14.8%	
CN(C)c1ccc(-c2nc(N3CCNCC3)c3ccccc3n2)cc1		12.6 µM (active)
COc1ccc(C2=NC(C(F)(F)F)(C(F)(F)F)c3c(n(C)c(=O)n(C)c3=O)N2)cc1	2.5%	
Cc1nn(Cc2ccccc2Cl)c(C)c1NC(=O)CCCn1nc(C)c([N+](=O)[O-])c1C	-6.51%	
O=C(Nc1cccn(Cc2ccc(F)cc2)c1=O)NC1CCCCC1	-13.3%	
Cc1cccc(NC2=NC(=S)N(c3ccc(C(=O)O)cc3)C23CCCCC3)c1	33.6%	
CS(=O)(=O)Nc1cccc(-c2nc(Nc3ccccc3)c3ccccc3n2)c1		10 µM (active)
O=c1c(-c2cc(F)cc(F)c2)nc2cncnc2n1Cc1ccccc1Cl	-8.97%	
Cn1cccc1C(=O)N1CCC2(CC1)CCN(c1ccccn1)CC2	-9.95%	
CCN1CNC(=S)N(c2cc(C)ccc2C)C1	-12.5%	
Cc1ccc(NC2=NC(c3ccccc3)n3c(nc(C)cc3=O)N2)c(C)c1 (stereo unspecified)	-17.2%	
CCNc1ncc2nc(-c3cn(C)c4ccccc34)c(=O)n(CCC#N)c2n1		3.98 µM (active)
